# Assay results: PubChem BioAssay AID489036 (National Center for Advancing Translational Sciences (NCATS), 2010)
# Several values for one entry are separate records, joined by “and”; a condition that tells them apart may be missing. Equal entries are not always repeated. Results filed as inconclusive are left out. A number with no mark means an inactive call. Activity calls are given as the source filed them. Calls follow the shape of the dose curve; as a rule, active = well fitted inhibition curve with a large enough effect; inconclusive = small, poorly fitted or top-dose-only effect, or effect the other way; inactive = flat fitted curve, though single readings scatter.
# Test: VP16 selectivity assay for inhibitors of ROR gamma transcriptional activity
# Settings: Drosophila Schneider Gal4-VP16 UAS-luciferase reporter, 20 h; series mostly up to 92.2 µM; activity change, negative = inhibition: at the top concentration
# In short: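 Luciferase luminescence read after 20 hr induction with 700 uM (final) copper sulfate at ambient temperature, following 1 hr compound pretreatment. Counter-screen uses Schneider cells carrying metallothionein-driven Gal4 DBD–VP16 and a UAS-Photinus luciferase reporter.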
SMILES,"activity change, negative = inhibition [%]",Potency
COc1cc(O)c(C(CC(=O)N2CCCC(c3nc4ccccc4o3)C2)c2ccc3c(c2)OCO3)c(OC)c1 (centres undefined),-23,–
CC1CCCN(C(=O)CC(c2ccc3c(c2)OCO3)c2ccc(O)cc2O)C1 (centres undefined),-16.7,–
COc1cc(O)c(CCC(=O)N2CCCC(C)C2)c(OC)c1 (centres undefined),7.03,–
Cc1ccc(OCCCC(=O)Nc2nc3ccccc3[nH]2)cc1,–,18.2 µM (active)
COc1cc(OC)c(C(c2ccccc2)C(C)(C)C(=O)N2CC(C)CC(C)C2)c(OC)c1 (centres undefined),–,18.2 µM (active)
C#CCOc1cc(OC)cc(OC)c1C(CC(=O)N1CCCC(C)C1)c1ccc2c(c1)OCO2 (centres undefined),–,45.7 µM (active)
COc1cc(O)c(C(CC(=O)N2CCC(c3ccccc3)CC2)c2ccc(C)cc2)c(OC)c1 (centres undefined),-9.66,–
COc1cc(O)c(C(CC(=O)N2CCCC(C)C2)c2cccc3ccccc23)c(OC)c1 (centres undefined),-28.4,–
CCCCNC(=O)CC(c1ccc2c(c1)OCO2)c1c(O)cc(OC)cc1OC (centres undefined),-10.5,–
COc1cc(O)c(C(CC(=O)N2CCC[C@@H](C)C2)c2ccc3c(c2)OCO3)c(OC)c1 (some centres undefined),–,inactive
COc1cc(O)c(C(CC(=O)N2CCC(Cc3ccccc3)CC2)c2ccc(OC)c(OC)c2)c(OC)c1 (centres undefined),-5.36,–
Cc1ccc(-c2cn(-c3ccccc3)c3[n+]2CCCS3)cc1,–,10.2 µM (active)
CC(C)(C)OC(=O)N1CCC[C@H]1C(=O)N1CCC(C(=O)N[C@H](Cc2ccccc2)C(=O)NCc2ccc(F)cc2)CC1,-14.9,–
O=C(NC(=S)Nc1nc(-c2ccccc2)cs1)c1cccnc1,–,25.7 µM (active)
COc1cc(O)c(C(CC(=O)Nc2ccc(C)cc2)c2ccc3c(c2)OCO3)c(OC)c1 (centres undefined),–,40.7 µM (active)
CCNC(=O)CCc1nc(-c2ccc(C(C)(C)C)cc2)no1,–,5.75 µM (active)
COc1ccc(C(CC(=O)N2CCCC(C)C2)c2c(O)cc(OC)cc2OC)c(OC)c1 (centres undefined),3.14,–
COCOc1cc(OC)cc(OC)c1C(CC(=O)N1CC(C)CC(C)C1)c1ccc2c(c1)OCO2 (centres undefined),–,45.7 µM (active)
COc1ccccc1CNC(=O)[C@@H](NC(=O)C1CCN(C(=O)[C@@H]2CCCN2C(=O)OC(C)(C)C)CC1)C(C)C,6.66,–
CC1CCCN(C(=O)CC(c2ccc3c(c2)OCO3)c2ccc3ccccc3c2O)C1 (centres undefined),-13,–
CCOc1cccc(-c2cc(-c3n[nH]c(=S)n3CC)c3ccccc3n2)c1,–,2.29 µM (active) and 4.07 µM (active)
CCOC(=O)C1CCN(CC(=O)Nc2cc(C)nn2-c2nc3ccccc3s2)CC1,–,22.9 µM (active)
COc1cc(O)c(C(CC(=O)N2CC(C)NC(C)C2)c2ccc3c(c2)OCO3)c(OC)c1 (centres undefined),1.93,–
COc1cc(C)nc(-n2nc(C)cc2OC)n1,–,14.4 µM (active)
COc1cc(O)c(C(CC(=O)N2CCCC(C)C2)c2ccc(-c3ccccc3)cc2)c(OC)c1 (centres undefined),-13.7,–
CC(C)[C@H](NC(=O)C1CCN(C(=O)[C@@H]2CCCN2C(=O)OC(C)(C)C)CC1)C(=O)NCc1ccc(F)cc1,13,–
COc1cc(O)c(C(CC(=O)N(Cc2ccccc2)Cc2ccccc2)c2ccc3c(c2)OCO3)c(OC)c1 (centres undefined),-7.83,–
COc1cc(O)c(C(CC(=O)N2CCOCC2)c2ccc3c(c2)OCO3)c(OC)c1 (centres undefined),21.6,–
CC1CCCN(C(=O)CC(c2ccc3c(c2)OCO3)c2c(O)cccc2Cl)C1 (centres undefined),–,40.7 µM (active)
